The results in this text go back to PubChem BioAssay (EPA / NIEHS).

Active and inactive are the calls of the source. The calls were made as follows: active = hit-call score of the fitted dose curve at least 0.9, where 1 is the maximum; inactive = score below 0.9.

Conditions in all cases: mRNA level, 48 h; actives raise or lower the signal
Read-out in test [1]: MYC, MYC (gene 4609)
The test can be described thus: LTEA_HepaRG_MYC: Life Technologies and Expression Analysis (LTEA) Assay for MYC using HepaRG (AID 2283518). In short, it runs like this: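 Cells are thawed, plated and cultured 48 h, then treated for 48 h with test chemicals (eight half-log concentrations from 100 uM, 0.5% DMSO vehicle). RNA is isolated and MYC expression quantified by qRT-PCR against three housekeeping genes.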

Read-out in test [2]: matrix metalloproteinase-3 (MMP3), MMP3 (gene 4314)
In words: LTEA_HepaRG_MMP3: Life Technologies and Expression Analysis (LTEA) Assay for matrix metalloproteinase-3 (MMP3) using HepaRG (AID 2283519). In short, it runs like this:
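Differentiated human HepaRG cells, plated 48 h on collagen I, were exposed in duplicate for 48 h in serum-free induction medium to eight half-log concentrations up to 100 uM in 0.5% DMSO. MMP3 mRNA was quantified by TaqMan qRT-PCR, normalised to ACTB, GAPDH and POLR2A.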

Read-out in test [3]: Paternally Expressed 10 (PEG10), PEG10 (gene 23089)
The test can be described thus: LTEA_HepaRG_PEG10: Life Technologies and Expression Analysis (LTEA) Assay for Paternally Expressed 10 (PEG10) using HepaRG (AID 2283520). The procedure, abridged:
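HepaRG, 48 h post-plating → serum-free induction medium → 48 h chemical exposure (duplicate, 8-pt, max 100 uM, half-log, 0.5% DMSO) → lysis in RLT → TaqMan qRT-PCR for PEG10, ACTB/GAPDH/POLR2A normalisation.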

Read-out in test [4]: Nuclear factor NF-kappa-B p105 subunit (Homo sapiens) (UniProt P19838)
In words: LTEA_HepaRG_NFKB1: Life Technologies and Expression Analysis (LTEA) Assay for Nuclear Factor Kappa B Subunit 1 (NFKB1) using HepaRG (AID 2283521). In short, it runs like this: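 NFKB1 transcript was measured by TaqMan qRT-PCR on Fluidigm arrays, normalised to three housekeeping genes and fitted in both directions against 0.5% DMSO. HepaRG cells were dosed in duplicate for 48 h in serum-free induction medium, eight half-log steps from 100 uM.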

Read-out in test [5]: Protein phosphatase 2A (PPP2R4), PTPA (gene 5524)
In words: LTEA_HepaRG_PPP2R4: Life Technologies and Expression Analysis (LTEA) Assay for Protein phosphatase 2A (PPP2R4) using HepaRG (AID 2283522). In short, it runs like this: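 Readout is PPP2R4 transcript level by microfluidic qRT-PCR after 48 h chemical treatment of human HepaRG liver cells. Concentrations spanned 100 uM downward in half-log steps; gain or loss of signal was fitted relative to DMSO.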

Read-out in test [6]: Phosphatase and tensin (PTEN), PTEN (gene 5728)
In words: LTEA_HepaRG_PTEN: Life Technologies and Expression Analysis (LTEA) Assay for Phosphatase and tensin (PTEN) using HepaRG (AID 2283523). In short, it runs like this: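 Differentiated human HepaRG cells, plated 48 h then switched to serum-free induction medium, were exposed in duplicate for 48 h to eight half-log concentrations up to 100 uM in 0.5% DMSO. PTEN mRNA measured by TaqMan qRT-PCR, normalized to ACTB/GAPDH/POLR2A, bidirectional fit versus DMSO.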

Read-out in test [7]: solute carrier (SLC22A1), SLC22A1 (gene 6580)
The test can be described thus: LTEA_HepaRG_SLC22A1: Life Technologies and Expression Analysis (LTEA) Assay for solute carrier (SLC22A1) using HepaRG (AID 2283524). In short, it runs like this:
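Human HepaRG cells were plated 48 h, switched to serum-free induction medium, then exposed in duplicate for 48 h to 8-point half-log series from 100 uM in 0.5% DMSO. SLC22A1 mRNA measured by qRT-PCR, normalized to ACTB/GAPDH/POLR2A, fitted bidirectionally versus DMSO.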

Read-out in test [8]: Pyruvate Dehydrogenase Kinase 4 (PDK4), PDK4 (gene 5166)
In words: LTEA_HepaRG_PDK4: Life Technologies and Expression Analysis (LTEA) Assay for Pyruvate Dehydrogenase Kinase 4 (PDK4) using HepaRG (AID 2283525). The procedure, abridged:
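Differentiated human HepaRG cells, pre-cultured 48 h, were exposed in duplicate for 48 h in serum-free induction medium to eight half-log concentrations up to 100 uM in 0.5% DMSO. PDK4 mRNA was quantified by qRT-PCR, normalized to ACTB, GAPDH and POLR2A, bidirectional fitting versus DMSO.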

Read-out in test [9]: NAD(P)H dehydrogenase [quinone] 1 (NQO1), NQO1 (gene 1728)
The test can be described thus: LTEA_HepaRG_NQO1: Life Technologies and Expression Analysis (LTEA) Assay for NAD(P)H dehydrogenase [quinone] 1 (NQO1) using HepaRG (AID 2283526). The procedure, abridged: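 HepaRG, 48 h post-plating → serum-free induction medium → test chemical 48 h (duplicate, 100 uM top, half-log x8, 0.5% DMSO) → RNA isolation → qRT-PCR, ACTB/GAPDH/POLR2A normalization; bidirectional curve fit vs DMSO baseline.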

Read-out in test [10]: Nuclear factor erythroid 2-related factor 2 (Homo sapiens) (UniProt Q16236)
In words: LTEA_HepaRG_NFE2L2: Life Technologies and Expression Analysis (LTEA) Assay for Nuclear factor erythroid 2-related factor 2 (NFE2L2) Transcription Factor using HepaRG (AID 2283527). In short, it runs like this:
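Differentiated human HepaRG cells in serum-free induction medium were exposed for 48 h to eight concentrations (top 100 uM, half-log dilutions, 0.5% DMSO), in duplicate. NFE2L2 mRNA was quantified by TaqMan qRT-PCR, normalized to ACTB, GAPDH and POLR2A, with bidirectional fitting versus DMSO.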

Read-out in test [11]: succinate dehydrogenase complex iron sulfur subunit B (SDHB), SDHB (gene 6390)
The test can be described thus: LTEA_HepaRG_SDHB: Life Technologies and Expression Analysis (LTEA) Assay for succinate dehydrogenase complex iron sulfur subunit B (SDHB) using HepaRG (AID 2283528). The procedure, abridged:
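SDHB transcript level read by TaqMan qRT-PCR, housekeeping-normalised (ACTB, GAPDH, POLR2A), after 48 h chemical treatment of plated HepaRG cells; eight concentrations top 100 uM, half-log steps, 0.5% DMSO, duplicates; fitted both directions against DMSO.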

Read-out in test [12]: Signal transducer and activator of transcription 3 (Homo sapiens) (UniProt P40763)
The test can be described thus: LTEA_HepaRG_STAT3: Life Technologies and Expression Analysis (LTEA) Assay for Signal transducer and activator of transcription (STAT3) using HepaRG (AID 2283529). In short, it runs like this:
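Differentiated human HepaRG cells in serum-free induction medium were exposed in duplicate for 48 h to eight half-log concentrations up to 100 uM in 0.5% DMSO. STAT3 mRNA was quantified by TaqMan qRT-PCR, normalized to ACTB, GAPDH and POLR2A, and fitted bidirectionally against DMSO.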

Read-out in test [13]: solute carrier (SLCO1B1), SLCO1B1 (gene 10599)
The test can be described thus: LTEA_HepaRG_SLCO1B1: Life Technologies and Expression Analysis (LTEA) Assay for solute carrier (SLCO1B1) using HepaRG (AID 2283530). In short, it runs like this: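 Gain or loss of SLCO1B1 mRNA is fitted against the 0.5% DMSO vehicle in human HepaRG liver cells treated 48 h at up to 100 uM in half-log steps. Expression comes from qRT-PCR normalized to endogenous controls.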

Read-out in test [14]: sulfotransferase 2A1 (SULT2A1), SULT2A1 (gene 6822)
In words: LTEA_HepaRG_SULT2A1: Life Technologies and Expression Analysis (LTEA) Assay for sulfotransferase 2A1 (SULT2A1) using HepaRG (AID 2283531). The procedure, abridged:
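Cells were plated and cultured 48 h, switched to serum-free induction medium, then dosed in duplicate for 48 h (8 concentrations, max 100 uM). RNA was isolated and SULT2A1 expression measured by qRT-PCR; gain or loss of signal fitted relative to DMSO.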

Read-out in test [15]: Transforming Growth Factor (TGFA), TGFA (gene 7039)
In words: LTEA_HepaRG_TGFA: Life Technologies and Expression Analysis (LTEA) Assay for Transforming Growth Factor (TGFA) using HepaRG (AID 2283532). The procedure, abridged: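 Differentiated human HepaRG cells, plated 48 h then switched to serum-free induction medium, were exposed in duplicate for 48 h to 8-point half-log series from 100 uM in 0.5% DMSO. TGFA mRNA measured by qRT-PCR, normalized to ACTB/GAPDH/POLR2A, bidirectional fit versus DMSO.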

Read-out in test [16]: Transforming Growth Factor (TGFB1), TGFB1 (gene 7040)
In words: LTEA_HepaRG_TGFB1: Life Technologies and Expression Analysis (LTEA) Assay for Transforming Growth Factor (TGFB1) Transporter using HepaRG (AID 2283533). The procedure, abridged: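 Expression change of TGFB1 in human HepaRG cells is measured after a 48 h chemical exposure, up to 100 uM in 0.5% DMSO vehicle. Curves are fitted in both directions relative to the DMSO baseline.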

Read-out in test [17]: TIMP1, TIMP1 (gene 7076)
In words: LTEA_HepaRG_TIMP1: Life Technologies and Expression Analysis (LTEA) Assay for TIMP1 using HepaRG (AID 2283534).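 Also: TaqMan qRT-PCR signal normalized to ACTB GAPDH and POLR2A housekeeping genes.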 In short, it runs like this: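 We dosed human liver HepaRG cultures for 48 hours with up to 100 uM test chemical and measured TIMP1 expression by qRT-PCR. Activity in either direction is fitted relative to the 0.5% DMSO vehicle.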

Read-out in test [18]: Tumor necrosis factor receptor 1 (TNFRSF1A), TNFRSF1A (gene 7132)
The test can be described thus: LTEA_HepaRG_TNFRSF1A: Life Technologies and Expression Analysis (LTEA) Assay for Tumor necrosis factor receptor 1 (TNFRSF1A) using HepaRG (AID 2283535). The procedure, abridged:
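Expression of TNFRSF1A in human HepaRG liver cells was measured by qRT-PCR 48 h after chemical dosing (maximum 100 uM). Bidirectional curve fitting used 0.5% DMSO as baseline.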

Read-out in test [19]: Thyroid Hormone Responsive (THRSP), THRSP (gene 7069)
The test can be described thus: LTEA_HepaRG_THRSP: Life Technologies and Expression Analysis (LTEA) Assay for Thyroid Hormone Responsive (THRSP) using HepaRG (AID 2283536). The procedure, abridged:
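Differentiated human HepaRG cells were exposed in duplicate for 48 h in serum-free induction medium to eight concentrations (top 100 uM, half-log steps, 0.5% DMSO). Expression was quantified by TaqMan qRT-PCR, normalized to ACTB, GAPDH and POLR2A, with bidirectional fitting against DMSO.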

Read-out in test [20]: Cellular tumor antigen p53 (Homo sapiens) (UniProt P04637)
In words: LTEA_HepaRG_TP53: Life Technologies and Expression Analysis (LTEA) Assay for Tumor Protein P53 (TP53) using HepaRG (AID 2283537). In short, it runs like this: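 TP53 transcript measured by qRT-PCR, normalized to three housekeeping genes, after 48 h treatment of human HepaRG cultures with chemicals from 100 uM downward in half-log steps (0.5% DMSO vehicle, serum-free induction medium). Up- or down-regulation fitted against DMSO.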

Signal transducer and activator of transcription 3 (Homo sapiens), sequence (P40763 whole entry, looked up): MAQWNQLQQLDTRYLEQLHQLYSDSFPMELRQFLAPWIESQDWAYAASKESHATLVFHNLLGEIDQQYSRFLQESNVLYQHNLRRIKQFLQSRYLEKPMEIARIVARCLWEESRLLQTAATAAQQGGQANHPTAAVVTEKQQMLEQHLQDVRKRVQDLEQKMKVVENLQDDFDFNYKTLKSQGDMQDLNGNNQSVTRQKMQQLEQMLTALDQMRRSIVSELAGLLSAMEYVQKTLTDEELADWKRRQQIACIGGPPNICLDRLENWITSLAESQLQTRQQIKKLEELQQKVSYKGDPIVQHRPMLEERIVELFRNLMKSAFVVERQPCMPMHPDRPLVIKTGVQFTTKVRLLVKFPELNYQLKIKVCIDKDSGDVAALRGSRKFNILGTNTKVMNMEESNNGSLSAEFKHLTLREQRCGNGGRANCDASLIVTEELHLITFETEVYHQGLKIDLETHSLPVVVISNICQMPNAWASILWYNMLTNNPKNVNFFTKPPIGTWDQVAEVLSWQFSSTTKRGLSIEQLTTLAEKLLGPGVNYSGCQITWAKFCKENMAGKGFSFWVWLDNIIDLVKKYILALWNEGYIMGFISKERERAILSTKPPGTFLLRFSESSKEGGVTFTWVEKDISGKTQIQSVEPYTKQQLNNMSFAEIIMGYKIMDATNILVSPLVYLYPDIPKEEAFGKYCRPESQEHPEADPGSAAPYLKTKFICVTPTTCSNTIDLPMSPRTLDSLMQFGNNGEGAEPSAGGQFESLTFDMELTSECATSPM
Nuclear factor erythroid 2-related factor 2 (Homo sapiens), sequence (Q16236 whole entry, looked up): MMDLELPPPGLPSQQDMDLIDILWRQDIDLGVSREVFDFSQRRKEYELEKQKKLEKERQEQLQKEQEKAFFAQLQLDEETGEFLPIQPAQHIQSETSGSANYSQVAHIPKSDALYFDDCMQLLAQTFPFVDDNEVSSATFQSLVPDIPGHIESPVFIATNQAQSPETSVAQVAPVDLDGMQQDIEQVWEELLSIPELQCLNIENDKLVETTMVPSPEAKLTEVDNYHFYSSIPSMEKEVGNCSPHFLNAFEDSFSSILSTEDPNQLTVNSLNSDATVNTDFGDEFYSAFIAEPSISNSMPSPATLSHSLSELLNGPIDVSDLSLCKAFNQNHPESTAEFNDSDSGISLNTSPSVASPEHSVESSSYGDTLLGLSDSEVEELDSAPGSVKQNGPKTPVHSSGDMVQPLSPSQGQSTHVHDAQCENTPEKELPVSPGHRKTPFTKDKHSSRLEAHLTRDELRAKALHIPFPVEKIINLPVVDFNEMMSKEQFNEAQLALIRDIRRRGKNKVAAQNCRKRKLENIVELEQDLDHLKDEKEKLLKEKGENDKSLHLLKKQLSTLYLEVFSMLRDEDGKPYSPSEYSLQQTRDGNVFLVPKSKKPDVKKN
Nuclear factor NF-kappa-B p105 subunit (Homo sapiens), sequence (P19838 whole entry, looked up): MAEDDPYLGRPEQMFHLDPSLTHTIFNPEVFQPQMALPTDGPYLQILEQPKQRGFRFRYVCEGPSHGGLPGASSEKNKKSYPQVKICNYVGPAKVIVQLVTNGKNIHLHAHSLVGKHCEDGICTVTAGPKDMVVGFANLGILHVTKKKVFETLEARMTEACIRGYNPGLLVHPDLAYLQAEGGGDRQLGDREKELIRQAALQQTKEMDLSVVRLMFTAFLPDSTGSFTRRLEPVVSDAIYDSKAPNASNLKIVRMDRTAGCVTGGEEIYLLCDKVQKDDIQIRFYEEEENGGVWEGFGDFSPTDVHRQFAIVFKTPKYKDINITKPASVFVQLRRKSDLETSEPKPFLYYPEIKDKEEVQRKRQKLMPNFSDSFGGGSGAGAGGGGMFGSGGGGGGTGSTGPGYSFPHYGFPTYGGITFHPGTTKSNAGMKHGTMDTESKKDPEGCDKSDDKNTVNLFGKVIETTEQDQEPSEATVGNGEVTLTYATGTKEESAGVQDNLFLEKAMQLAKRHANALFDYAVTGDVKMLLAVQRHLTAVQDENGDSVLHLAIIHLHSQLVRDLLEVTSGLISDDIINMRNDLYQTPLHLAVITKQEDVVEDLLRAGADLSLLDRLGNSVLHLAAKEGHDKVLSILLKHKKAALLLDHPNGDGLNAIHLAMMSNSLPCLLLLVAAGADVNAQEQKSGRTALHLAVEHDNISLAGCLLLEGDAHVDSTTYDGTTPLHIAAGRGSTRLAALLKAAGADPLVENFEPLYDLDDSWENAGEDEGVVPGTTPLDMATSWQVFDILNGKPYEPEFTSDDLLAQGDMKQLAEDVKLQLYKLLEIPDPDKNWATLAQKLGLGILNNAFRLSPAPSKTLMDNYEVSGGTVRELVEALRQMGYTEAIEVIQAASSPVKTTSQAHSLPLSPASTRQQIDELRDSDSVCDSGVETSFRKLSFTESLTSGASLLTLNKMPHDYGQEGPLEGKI
Cellular tumor antigen p53 (Homo sapiens), sequence (P04637 whole entry, looked up): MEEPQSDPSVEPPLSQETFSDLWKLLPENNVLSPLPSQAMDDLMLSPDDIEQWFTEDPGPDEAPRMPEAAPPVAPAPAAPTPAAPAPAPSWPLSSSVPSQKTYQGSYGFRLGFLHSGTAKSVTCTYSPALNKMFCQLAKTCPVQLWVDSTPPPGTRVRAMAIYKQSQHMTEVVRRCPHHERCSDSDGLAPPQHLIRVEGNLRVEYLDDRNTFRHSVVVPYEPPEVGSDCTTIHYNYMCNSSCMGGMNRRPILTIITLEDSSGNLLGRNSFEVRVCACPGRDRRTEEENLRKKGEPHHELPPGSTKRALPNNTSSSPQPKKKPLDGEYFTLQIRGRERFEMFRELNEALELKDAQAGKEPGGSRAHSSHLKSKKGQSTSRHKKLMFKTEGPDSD

Take `O=[Si]=O`: the compound was called inactive in test [1], in [2], in [3], in test [4], in [5] and in test [6]. The result in test [7], in [8], in test [9], in [10], in [11] and in test [12] was inactive. The result in test [13], in test [14], in [15], in [16], in test [17] and in test [18] was inactive. For the same compound, the outcome in test [19] and in [20] was inactive.
In the case of `C=CCCCCCCCCCCCC`, the compound was classed as inactive in test [1], in test [2], in test [3], in [4], in test [5] and in [6]. Further, the compound was called inactive in test [7], in test [8], in [9], in test [10], in test [11] and in [12]. The compound was called inactive in test [13], in [14], in test [15], in [16], in test [17] and in test [18]. Also, the call in [19] and in test [20] was inactive.
Usually AC50 stands for the midpoint of the concentration-response curve, whichever way the signal moves. In the case of `OCC(O)CO`, the call in test [1], in test [2], in [3], in test [5], in test [6] and in test [7] was inactive. The compound was classed as inactive in [8], in test [9], in [10], in test [11], in test [12] and in [13]. Further, the outcome in test [14], in test [15], in test [16], in [17], in [18] and in test [19] was inactive. Also, the call in test [20] was inactive. Also, in test [4], the AC50 is 1.06 µM (active).
Turning to `CCCCC(CC)CO` (stereo not drawn), the result in test [1], in test [2], in [3], in test [4], in [5] and in test [6] was inactive. Further, the call in [7], in test [8], in test [10], in test [11], in test [12] and in [13] was inactive. For the same compound, the outcome in test [14], in [15], in [16], in test [17], in test [18] and in test [19] was inactive. Also, the outcome in [20] was inactive.
On to `O=C(O)CC(O)(CC(=O)O)C(=O)O`, for which the compound was classed as inactive in test [1], in test [2], in test [3], in test [4], in test [5] and in test [6]. In addition, the result in test [7], in test [8], in test [9], in test [10], in test [11] and in test [12] was inactive. Further, the call in test [13], in [14], in [15], in [16], in test [17] and in [18] was inactive. In addition, the compound was classed as inactive in test [19] and in [20].
Take `CCCC(=O)O`: the call in test [1], in test [2], in test [3], in test [4], in [5] and in test [6] was inactive. The compound was called inactive in test [7], in [8], in [9], in test [10], in test [11] and in test [12]. In addition, the compound was classed as inactive in test [13], in test [14], in test [15], in test [16], in test [17] and in test [18]. In addition, the outcome in [19] was inactive.
